Hits are enriched below; roughly 19% of the tested compounds scored in any of these assays.
KB-3-1 tox: KB-3-1 parental cell cytotoxicity; KB-3-1 viability, CellTiter-Glo ATP luminescence, 72 h; Potency, µM (top dose mostly 46.1 µM), hits mostly cytotoxic; 400,000 tested, 1.4% active; note: nearly all actives have a fitted effect of over 60% in size
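Luminescent ATP read-out (CellTiter-Glo) measures survival of drug-naive KB-3-1 cells after 72 h compound exposure at 37 °C. Titration series was screened from lowest to highest concentration, with DMSO vehicle plates as background controls.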
HT1080-NT tox: kills 2HG-producing HT-1080-NT fibrosarcoma cells. HT-1080-NT fibrosarcoma viability, CellTiter-Glo ATP luminescence, 48 h. Potency, µM (doses to about 46.1 µM), for the others: at the highest dose activity, negative = less viability, most hits filed as cytotoxic. 360,000 tested, 1.6% active;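 note: NT is the 2HG producing partner of a matched IDH1 knockdown line; 0% = DMSO-treated cells and -100% = media-only wells without cells; nearly all actives have a fitted effect of over 55% in size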
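Luminescent CellTiter-Glo readout after 48 hours of compound exposure at 37 degrees C defined viability of HT-1080-NT cells. Activity was normalized to DMSO wells and cell-free media wells; concentration-response curves were fitted and assigned curve classes.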
KB-V1 cytotox: KB-V1 MDR subline cytotoxicity; 400,000 tested, 3.4% active; KB-V1 MDR cells viability, CellTiter-Glo, 72 h; Potency, µM (highest dose often 46.1 µM), most hits filed as cytotoxic; note: nearly all actives have a fitted effect of over 60% in size
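KB-V1 MDR subline cells in DMEM (phenol-red free, 10% FBS) exposed to compounds in qHTS concentration series for 72 h at 37 degrees C. Viability read by CellTiter-Glo luminescence; concentration-effect curves fitted after normalization and correction.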
TDP1 cell CPT: DT40-hTDP1 cell growth loss with CPT | chicken DT40 Tdp1-/-;hTDP1 cells + 20 nM CPT, ATP luminescence, 48 h | Potency, µM (series often up to 46.2 µM), for inactives: at the top dose activity change, negative = growth inhibition, most hits filed as inhibitors | 420,000 tested, 12% active | AID 686979; note: nearly all actives have a fitted effect of over 55% in size
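Cell growth measured by CellTiter-Glo luminescence after a minimum 48 h, 37 C compound exposure with 20 nM CPT in Tdp1-knockout DT40 cells stably expressing hTDP1, seeded 400/well; qHTS titration format.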
TDP1 cell noCPT: qHTS for Inhibitors of human tyrosyl-DNA phosphodiesterase 1 (TDP1): qHTS in cells in absence of CPT; DT40 Tdp1-/- hTDP1 cells, no CPT, ATP luminescence, 48 h; Potency, µM (top dose mostly 46.2 µM), inactives show at the highest dose activity change, negative = growth inhibition, actives largely listed as inhibitors; 420,000 tested, 15% active; AID 686978, 2013; note: nearly all actives have a fitted effect of over 55% in size
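Cells were dispensed at 400 per well, compounds added by pin tool, plates incubated ≥48 hr at 37 °C, then CellTiter-Glo added for 30 min at room temperature before luminescence reading. Line: DT40 Tdp1-/- complemented with hTDP1; camptothecin omitted.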
HT1080 IDH1KD tx: kills HT-1080 cells with IDH1 knockdown; 360,000 tested, 2% active; HT-1080 IDH1 knockdown viability, ATP luminescence, 48 h; AID 686971; Potency, µM (doses to about 46.1 µM), for inactives: at the top dose activity, negative = toxicity, usual class: cytotoxic;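 note: 0% = DMSO wells and -100% = cell-free medium wells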
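In this qHTS, HT-1080 cells depleted of IDH1 are exposed for 48 h at 37 °C to compound titrations. Toxicity is scored from CellTiter-Glo luminescence, with DMSO as full viability and medium alone as none.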
* hit, by the source's call; i = inactive; ? = inconclusive; / = no result given; [ ] = another dose, or the depositor's remark. Calls come from the whole dose curve; as a rule, active = well fitted curve in the direction sought with a large enough effect; inconclusive = small, poorly fitted or top-dose-only effect, or another doubt; inactive = no such curve, though single readings can be large; an effect the other way counts as inactive or inconclusive. Unless noted, % is set by controls: 0 for no effect and ±100 for the full control effect; potency is the fitted concentration of half-maximal effect.

SMILES | KB-3-1 tox | HT1080-NT tox | KB-V1 cytotox | TDP1 cell CPT | TDP1 cell noCPT | HT1080 IDH1KD tx
CCc1ccc(C2CC(=O)c3c([nH]c(C(=O)OCC4CCCCC4)c3C)C2)cc1 (configuration not stated) | i | / | i | -25% | ? | /
CC(O)(c1cccc(F)c1)c1nc(/C=C/c2ccccc2)cs1 (configuration not stated) | i | -73% | i | 18µM* | ? | ?
CC(C)CC(N)c1csc(NC(=O)Nc2ccccc2C(C)C)n1 (configuration not stated) | i | ? | ? | ? | 15µM* | ?
CC1=CC2C(CC1=O)C(C)=CCC2C(C)C (configuration not stated) | / | / | / | 0% | -6% | /
CS(=O)(=O)N(CC(=O)Nc1cccc(Br)c1)Cc1ccccc1 | i | -8% | i | -15% | ? | -23%
COCCCNC(=O)c1cn(C)c(=O)c2c1c1ccccc1n2C | i | -16% | i | 4% | -7% | -3%
COc1ccc(CC(=O)Nc2ccncc2Cl)cc1 | i | -15% | i | 4.6µM* | 1.8µM* | -16%
C/C=C1\C(OC2OC(CO)C(O)C(O)C2O)OC=C(C(=O)OC)C1CC(=O)OCC1C(C)C(OC(=O)CC2C(C(=O)OC)=COC(OC3OC(CO)C(O)C(O)C3O)/C2=C\C)CC1C(CO)CO (configuration not stated) | i | -1% | i | 6% | 6% | 4%
CCC(=O)c1ccc(N2CCCCCC2)c(F)c1 | i | 28% | i | -26% | ? | 20%
COCCOC(=O)c1c(C)oc2ccc(NS(=O)(=O)c3ccc(C)cc3)cc12 | i | 19% | 8.2µM* | ? | 26µM* | -7%
Cc1ccc(-c2nc(N3CCN(c4ccccc4Cl)CC3)c3ccccc3n2)cc1 | i | / | i | -8% | -18% | /
CCCCN1C(=O)C(CC(=O)NCCN2CCOCC2)CC(C(=O)N(C)C)=C1C (configuration not stated) | i | -1% | i | 2% | 4% | -2%
Cc1ccc(C)c2[nH]c(=O)c(CN(CCN3CCOCC3)Cc3nnnn3CC3CCCO3)cc12 (configuration not stated) | i | 2% | i | -18% | -8% | -4%
O=C(COC(=O)/C=C/c1cccc(F)c1)NC1CCCCC1 | i | -3% | i | 6% | -1% | 15%
CCOC(=O)c1ccc(NC(=O)CCC(=O)N2Cc3ccccc3Oc3ncccc32)cc1 | i | / | i | 16µM* | 21µM* | /
COc1cccc(CNc2ncnc3onc(C)c23)c1 | 21µM* | / | i | 13µM* | 9.2µM* | /
CC(C)CC1C(=O)N(Cc2cn(CCC3OCCO3)nn2)CCS(=O)(=O)N1Cc1ccc(-c2ccc(Cl)c(Cl)c2)cc1 (configuration not stated) | i | ? | i | 8.2µM* | 5.2µM* | ?
Cc1ccc(OCC(=O)NNc2c3ccccc3nc3ccccc23)cc1 | i | -23% | 18µM* | ? | 16µM* | -26%
COc1ccc2c(c1)-c1nc(-n3ncc(C(=O)NCc4cccc(C)n4)c3C3CC3)ncc1CC2 | / | / | / | 1%[9.04 µM] | -16% | /
CCOC(=O)c1c(C)[nH]c(C)c1S(=O)(=O)N1CCN(c2cccc(C)c2)C(C)C1 (configuration not stated) | i | 5% | i | ? | ? | -8%
COc1ccc(Cl)cc1NC(=O)c1c(NCc2sccc2C)sc2c1CCCC2 | / | / | / | ? | 21µM* | /
CNC(=O)C(=O)Nc1nc(C23CC4CC(CC(C4)C2)C3)cs1 | i | 0% | i | -1% | -24% | -4%
CCOc1ccc(S(=O)(=O)NC(C)(C)C)cc1-c1nc2c(C(C)(C)C)nn(C)c2c(=O)[nH]1 | i | ? | i | 21µM* | ? | ?
COC(=O)Nc1nc2ccc(SC(C)C)cc2[nH]1 | 1.5µM* | ? | 1µM* | 0.82µM* | 3.3µM* | 1.3µM*
O=C(NCCc1ccc2c(c1)OCCO2)c1ccccn1 | i | 16% | i | ? | ? | 9%

From PubChem
